# Compound activity: PubChem BioAssay, several laboratories
# Rows were chosen to be rich in hits. Some 0.5% of all compounds tested hit in one or more screens of this group.
# E coli growth-1: E. coli growth inhibition, primary screen, OD600; Escherichia coli growth, 23 h; active compounds read low; OD600 absorbance (test concentration not listed); 330,000 tested, 0.21% active; AID 1053175, 2014;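 active = OD600 absorbance below the run mean of sample wells minus 3.6 SD, in any replicate, cut at about 0.56 in these data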
# Tat transport: E. coli Tat export inhibitors, primary screen, MC4100, TorA-mCherry reporter, fluorescence, single point | inhibition, % at 10 µM | 340,000 tested, 0.036% active | AID 488895, 2010;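 active = mean replicate inhibition at least 50% and at least half of replicates individually reaching 50%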;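 note: exported cargo escapes ClpAP degradation while cytoplasmic cargo is degraded and loses fluorescence; 0% = median of neutral control wells and 100% = median of NaSCN control wells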
# phage Ecoli inh: growth loss of phage-infected E. coli, primary screen, RecBCD inhibitor project, absorbance, with phage, HTS; 360,000 tested, 0.26% active; inhibition, % at 11.9 µM; AID 651602, 2012; in the data active = inhibition above about 11%
# AddAB inh: growth inhibition of E. coli expressing H. pylori AddAB, primary screen, AddAB inhibitor project, absorbance. AID 435030, 2010. 330,000 tested, 0.29% active. inhibition, % at 11.9 µM; in the data active = inhibition above about 12%;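 note: 0% = vehicle wells of infected cells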
# E coli growth-2: E. coli V3065 growth inhibition, primary screen, counter-screen for AddAB inhibitor project, absorbance, OD600; 330,000 tested, 0.27% active; inhibition, % at 11.9 µM; AID 449728, 2010; 18 h;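 active = inhibition above the campaign's mean inhibition across all tested compounds plus 3 SD, cut at about 9.9% in these data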;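 note: uninfected addAB+ strain grown without phage in ampicillin broth; 0% = DMSO wells and 100% = ciprofloxacin 0.95 µg/ml wells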
# AddAB confirm: growth loss of phage-infected E. coli expressing H. pylori AddAB, confirmation, AddAB inhibitor project, absorbance, E. coli V3065, T4 phage, triplicate; shares compounds with AddAB inh; OD; T4 phage with gene 2 nonsense mutations; inhibition, % at 11.9 µM; 880 tested, 64% active;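 active = mean inhibition above a set limit taken from the earlier primary screen, cut at about 13% in these data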;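 note: higher means less bacterial growth since AddAB block lets phage replicate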
# RecBCD counter: growth loss of RecBCD+ E. coli with mutant T4 phage, counter-screen for AddAB inhibitor project, absorbance, V66 E. coli; 880 tested, 73% active; OD growth; inhibition, % at 11.9 µM; shares compounds with AddAB inh;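 active = mean inhibition above the mean of solvent-only control wells plus 3 SD, cut at about 4% in these data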;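 note: optical density read after an 18 h incubation at 37 °C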
# bact viab count: bacterial viability inhibition counter-screen, confirmation, counter-screen for AddAB inhibitor project, absorbance. inhibition, % at 11.9 µM. shares compounds with AddAB inh. absorbance (AddAB counterscreen). 880 tested, 35% active; in the data active = inhibition above about 25%
# * = called active by the depositor; · = no result shown.
SMILES,E coli growth-1,Tat transport,phage Ecoli inh,AddAB inh,E coli growth-2,AddAB confirm,RecBCD counter,bact viab count
Cc1ccc(NC(=O)Cn2cnc3ccccc32)cc1C,0.68,-14,7,14*,14*,20*,14*,11
COc1ccc(C=NNC(=O)c2cccc(C(=O)NN=Cc3ccc(OC)c(OC)c3)n2)cc1OC,0.68,·,·,·,·,·,·,·
CC(=O)c1cc(F)c(N2CCN(C(=O)c3ccco3)CC2)cc1C,0.74,-4,0,2,2,·,·,·
CCn1cc(C(=O)NCC2CCCO2)c(=O)c2cc(F)c(N3CCN(C)CC3)cc21 (stereo unspecified),0.74,-3,3,2,2,·,·,·
S=c1nc[nH]c2c1ncn2C1CCCO1 (stereo unspecified),·,9,8,26*,22*,-4,0,-2
O=C(Nc1ccccn1)c1ccc([N+](=O)[O-])o1,0.53,-11,·,98*,72*,57*,17*,62*
O=[N+]([O-])c1ccc(C=NNS(=O)(=O)c2ccc(Cl)cc2)o1,0.5,·,·,·,·,·,·,·
O=C(Nc1ccc2oc(-c3ccncc3)nc2c1)c1ccc([N+](=O)[O-])o1,0.6,0,3,18*,15*,89*,8.8*,24
Cc1cc(SCC(=O)N/N=C/c2ccc(O)c(O)c2O)c(C)cc1Br,·,3,17*,16*,18*,12,10*,1
CCCCCCCCCC(=O)N1CCN(c2cc3c(cc2F)c(=O)c(C(=O)O)cn3CC)CC1,0.56,0,1,0,1,·,·,·
CC(=O)Nc1ccc2nc(NC(=O)c3ccco3)sc2c1,0.68,0,-1,1,-1,·,·,·
CCCNC(=O)c1cccc(Cn2cc(Br)c([N+](=O)[O-])n2)c1,0.68,7,6,15*,11*,31*,3,32*
CCCCC(CC)CN=C(N)NC(N)=NCCCCCCN=C(N)NC(N)=NCC(CC)CCCC (stereo unspecified),·,76*,·,98*,101*,104*,73*,98*
CC1CN(C(C)CO)C(=O)c2cccc(NC(=O)c3ccncc3)c2OC1CN(C)S(=O)(=O)c1ccccc1 (stereo unspecified),0.67,·,·,·,·,·,·,·
CC(C)N1C(=O)C2C(c3ccccc3O)NC(C)(C(=O)O)C2C1=O (stereo unspecified),0.74,13,1,15*,3,0,1,-2
CCOC(=O)c1ccc(NC(=O)c2nc[nH]c2C(=O)NC(C)c2ccccc2)cc1 (stereo unspecified),0.61,·,·,·,·,·,·,·
N#Cc1c(NC(=O)c2ccc([N+](=O)[O-])o2)sc2c1CCC2,0.54,1,5,16*,11*,64*,7.3*,19
CCC(=O)N1CCN(c2cc3c(cc2F)c(=O)c(C(=O)O)cn3CC)CC1,0.069*,30,8,97*,70*,100*,8.4*,98*
Cc1ccc(-n2c(-c3ccc(Br)cc3)c[n+]3c2CCc2ccc4cccnc4c2-3)cc1,0.49*,-8,5,31*,24*,76*,5.5*,21
O=C(Nc1nnc(-c2ccco2)o1)c1cccc(Cl)c1,0.69,-6,-4,15*,0,0,-2,-4
N#CC(=NNc1ccc([N+](=O)[O-])cc1)C(=N)N1CCCCC1,0.62,·,·,·,·,·,·,·
Cc1nnc(NC(=O)CSc2ccc(-c3cccnc3)nn2)s1,0.66,-4,4,1,1,·,·,·
CCOc1ccc(NC(=O)NNC(=O)c2ccc3ccccc3c2O)cc1,0.68,-8,11,13*,12*,9,12*,11
O=S(=O)(Nc1nccs1)c1ccc(Br)cc1,0.64,-4,4,4,1,·,·,·
CC(=NNC(=O)c1ccc2c(c1)OCO2)c1ccc(NC(=O)c2ccc(F)cc2)cc1,0.74,·,·,·,·,·,·,·
